# Test results taken from PubChem BioAssay (NCI).
# The panel holds about 83,000 compounds, 20% with a hit somewhere; the sample as a whole holds those more often.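 Values shown are percent growth following 48 h exposure of cells in 96-well plates to a single concentration of compound; below 10 was considered active.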 Values without a mark were called inactive. Calls of active or inactive are those of the source.
# Test system: IGROV1 ovarian
# Assay: NCI-60 one-dose screen, 48 h (100 = growth as untreated, 0 = no growth, -100 = all killed)
# Conditions: 10 µM
row,Structure (SMILES),growth
1,Cc1ccc(F)cc1N/C=c1\s/c(=C(\C#N)C(=O)Nc2ccccc2)n(-c2ccccc2)c1=O,61.5%
2,COc1ccc([C@H]2C(C(=O)c3ccc(Cl)cc3)C3(N[C@@H]2c2ccccc2)C(=O)Nc2ccc(Cl)cc23)cc1 (some centres not stated),-1.76% (active)
3,O=C1Nc2cc(-c3ccc(NC(=O)c4cccc([N+](=O)[O-])c4)cc3)ccc2/C1=C/c1ccc[nH]1,95.7%
4,CCCn1c(=O)c2[nH]c(-c3ccc(OCc4nc5ccc(F)cc5[nH]4)cc3)nc2n(CCC)c1=O,28.1%
5,CCCS(=O)(=O)c1oc(-c2ccc(F)cc2)nc1S(=O)(=O)c1ccc(F)cc1,74.9%
6,O=C(CSc1nnc(-c2c[nH]c3ccccc23)n1-c1ccccc1)Nc1ccc(C(=O)/C=C/c2ccc(Br)cc2)cc1,80.5%
7,CCOC(=O)C1=C(N)N(c2ccc(Cl)cc2)C2=C(C(=O)CC(C)(C)C2)C1c1ccc(N2CCOCC2)cc1 (configuration not stated),98%
8,COc1ccc2[nH]cc(/C=N/Nc3ccc(Br)cn3)c2c1,10.3%
9,O/N=C(\CSc1nnc(-c2c[nH]c3ccccc23)n1-c1ccccc1)c1ccc(Cl)cc1,-34.1% (active)
10,COc1ccc2[nH]c(O)c(N=NC(=O)COc3ccc(NC(=O)Nc4ccc(Cl)c(Cl)c4)cc3)c2c1,-4.72% (active)
11,C=C1CC[C@H](C(=C)C)[C@H]2C=C(C)C(=O)C3=C(C(=O)[C@@](C)(O)C3)[C@H]12,-61.4% (active)
12,O=S(=O)(Nc1ncccn1)c1ccc(-n2c(-c3ccccc3)nc(-c3ccccc3)c2-c2ccccc2)cc1,103%
